Whole data set: some 35,000 sequences, median “fluorescence intensity (a.u.)” near 10,000, cut for the highest 2% near 52,000. The full list was thinned out, with the highest values kept by preference.

In this test the target is T1, OsWOX13 (Oryza sativa, UniProt Q5QMM3 1-267).
T1 sequence: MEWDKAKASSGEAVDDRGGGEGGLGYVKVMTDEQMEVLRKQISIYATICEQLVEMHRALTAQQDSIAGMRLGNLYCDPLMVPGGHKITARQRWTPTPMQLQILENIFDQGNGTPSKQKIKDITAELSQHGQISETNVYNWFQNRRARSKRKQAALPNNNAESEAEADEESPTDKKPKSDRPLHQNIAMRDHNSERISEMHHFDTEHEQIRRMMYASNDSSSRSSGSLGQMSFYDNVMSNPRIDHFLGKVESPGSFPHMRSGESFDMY
Briefly: protein-binding microarray (RPBM); PBS, 2% BSA, 51.3 ng/ul salmon testes DNA, 50 uM zinc acetate, 200 nM TF, 25 C, 1 h; high values mean tight binding. The following applies: protein: recombinant; tags: N-terminal polyhistidine and DsRed monomer fusion (pET32a); label: CyDye5-dUTP incorporated in the synthesized complementary strand; 3' TTTTT single-stranded linker to array surface; dsDNA, one strand shown. The method in brief:
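The binding signal is fluorescence intensity per array feature (arbitrary units). Readings came from an Axon 4000B scanner after a washed, 2% BSA-blocked, double-stranded custom Agilent array had been incubated for 1 h at 25 °C with 200 nM protein and 50 µM zinc acetate. The protein was a Ni–NTA-purified transcription factor fused N-terminally to polyhistidine and DsRed, expressed in E. coli BL21-CodonPlus.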
As for “TAGATAGATAGAATTGAATGGTGACCTCAGCTCCAGCTTCCGGAGTCACCTAGTGCAG”, the binding signal is 16200 fluorescence intensity (a.u.). For “TATCGATCGATTGATTGCTATAGCTAGGTCAAATCGATCGCGGAGTCACCTAGTGCAG” the value was 28100 fluorescence intensity (a.u.). Turning to “CTCTACAGTAAATCAAACAGTAATCACACTCCAAACAAAACGGAGTCACCTAGTGCAG”, the binding signal was 5420 fluorescence intensity (a.u.). For “ATTCATTAATCTGTACTAATTGATATTGCTAAGCAGCTGCCGGAGTCACCTAGTGCAG” the value was 34200 fluorescence intensity (a.u.).

In the case of “AATCATTTTCAGTTACAAATTAAATGGTGTTTCAATAGCTCGGAGTCACCTAGTGCAG”, the binding signal was 6090 fluorescence intensity (a.u.). The figure for “GCTAATTAAATTAATAATTCATCTTAGGAATCACAGCGTCCGGAGTCACCTAGTGCAG” is 39000 fluorescence intensity (a.u.); for “TGGTTATTATATTGATTATAGATAATTTGAAGTTAGTAGTCGGAGTCACCTAGTGCAG” it is 31500 fluorescence intensity (a.u.). For the sequence “GCGATTAAATGTACAGTAAATAGGGATGAACAATATACGACGGAGTCACCTAGTGCAG”, the binding signal is 3570 fluorescence intensity (a.u.).

As to “ATGATTGCCGTATGATATGTGATACGAAAGAGTTGGGGATCGGAGTCACCTAGTGCAG”, the binding signal was 32700 fluorescence intensity (a.u.). For “TTTGACAAATTTGACAACTCCTCTAGCTCCCACTGCTACTCGGAGTCACCTAGTGCAG” the value was 38200 fluorescence intensity (a.u.); for “CGAAATTAATTAGCGAAATTAATTAACGCTTTACACAAGGCGGAGTCACCTAGTGCAG”, 64900 fluorescence intensity (a.u.). The figure for “ACTCAATCTTATTAACTTAAATTGAACTTGAACAAGAGAACGGAGTCACCTAGTGCAG” is 22000 fluorescence intensity (a.u.); for “ATTTTGTGGTAATCTATACAAATTACTATATCCCCAATTGCGGAGTCACCTAGTGCAG” it is 4670 fluorescence intensity (a.u.).

As to “AAGTCTAATTAATCCATCATTAGCAAATGTTTATTGTAGCCGGAGTCACCTAGTGCAG”, the binding signal is 26700 fluorescence intensity (a.u.). With “ATTATTAATTTAATAGTATTGTAGTGATTCAGAGTACTAGCGGAGTCACCTAGTGCAG”, the binding signal is 19200 fluorescence intensity (a.u.). The figure for “AAATGTCTTGTAGATTGATATATTACATGGAACAAAATTTCGGAGTCACCTAGTGCAG” is 3240 fluorescence intensity (a.u.); for “TCTAATTTATTAGAGCGCCACATGACGGCTTGAGAGCGTTCGGAGTCACCTAGTGCAG” it is 19200 fluorescence intensity (a.u.); for “TTGATTGCTTGTTTGATTGGTGGTTCTTGAGCGAGAAGAGCGGAGTCACCTAGTGCAG” it is 63300 fluorescence intensity (a.u.). The figure for “ACTTAATTAATTACGTGTTAATGGACTGCTCCGTTTTCCGCGGAGTCACCTAGTGCAG” is 65500 fluorescence intensity (a.u.); for “TAGAATTACTTACTAAATTGCTTGTTATATTGAAGATATTCGGAGTCACCTAGTGCAG” it is 5790 fluorescence intensity (a.u.); for “TAGCTTAGCTCGTATTCGTATAAAACGTAGTACAAGGTTCCGGAGTCACCTAGTGCAG” it is 61300 fluorescence intensity (a.u.). The figure for “TGCATTAATTATTGGAGAGTGCGGTCTCCTCTCCTCCCTCCGGAGTCACCTAGTGCAG” is 23200 fluorescence intensity (a.u.). As to “AAGACGGTAATAGACTGTGCGAGTTGAACATGCAACTCTACGGAGTCACCTAGTGCAG”, the binding signal was 7360 fluorescence intensity (a.u.).

As for “GTCTTAATTGAATGCATCAATTATACTTTTGCAGGAGTTTCGGAGTCACCTAGTGCAG”, the binding signal was 64900 fluorescence intensity (a.u.). For “TATAATTGAATAAATTTTCATATTATATTTATCTTGTGTTCGGAGTCACCTAGTGCAG” the value was 63100 fluorescence intensity (a.u.). For “CAGTGTGATTTAAGAATTTTCAACTGTAAAAGAATAGGAGCGGAGTCACCTAGTGCAG” the value was 10000 fluorescence intensity (a.u.); for “TTGCTAATGACGGATTAATTAGGCTTAATAAATTCGTCTCCGGAGTCACCTAGTGCAG”, 33900 fluorescence intensity (a.u.); for “GAACAATAGATTAATATATAATTAAATAAATATTAGTCAACGGAGTCACCTAGTGCAG”, 25100 fluorescence intensity (a.u.). In the case of “TAATGTGTGTGTATAATTAATTAAGCAGTGAAGTGAATCGCGGAGTCACCTAGTGCAG”, the binding signal is 5650 fluorescence intensity (a.u.). “TTTTACATGATTGGATGACAAAGCCTATTTCGTTTTGTTGCGGAGTCACCTAGTGCAG”: the binding signal was 53100 fluorescence intensity (a.u.). For “TACCGATAATTTGTTATAGATCCCTAGACGTACATTCCTCCGGAGTCACCTAGTGCAG”, the binding signal is 19900 fluorescence intensity (a.u.). As for “TTCGTAAATTTGATCGAATTTGGCTTTTAGACGCTGGACACGGAGTCACCTAGTGCAG”, the binding signal is 19200 fluorescence intensity (a.u.). “GTTTAAAGAAATTGATGAAAGAAAAGCTTCATTGTTGGCTCGGAGTCACCTAGTGCAG”: the binding signal is 6180 fluorescence intensity (a.u.). For “ATAATAAGATTAAAATAACATTTACCCGTTGCAAAGCACGCGGAGTCACCTAGTGCAG” the value was 3610 fluorescence intensity (a.u.).

As to “AATTTACGATTGATTATTCATTCAGTGAGGCGCATGCGGTCGGAGTCACCTAGTGCAG”, the binding signal was 32700 fluorescence intensity (a.u.). The figure for “GGGCATAAATTTTGGTGATTTTCGGTTTTCTGAAGTTCCTCGGAGTCACCTAGTGCAG” is 7130 fluorescence intensity (a.u.); for “AACTAAACATAATCTTTGAAAAGTTTGATTTTGAACACGGCGGAGTCACCTAGTGCAG” it is 6770 fluorescence intensity (a.u.). The figure for “ATAGCTAATTTTCGGTATGTTACACCATCCATCTGCCATGCGGAGTCACCTAGTGCAG” is 5050 fluorescence intensity (a.u.); for “GGTAGTACTTAATTAATCACGCGCTAATAGACCGCTCTGTCGGAGTCACCTAGTGCAG” it is 22600 fluorescence intensity (a.u.). The figure for “TTTTAGGTTAATTACTTCTATTGGTCAACTCAATATGCAGCGGAGTCACCTAGTGCAG” is 5660 fluorescence intensity (a.u.); for “CAACCAATAAATTAGAACTCCATCTCGATCATGGTGTTATCGGAGTCACCTAGTGCAG” it is 4370 fluorescence intensity (a.u.). In the case of “CCATGATGATGAGTCATTTTAACAGTCTGCAAGTACTAAACGGAGTCACCTAGTGCAG”, the binding signal was 8500 fluorescence intensity (a.u.).

For “GTAATTGGGCTTTCTTTGGGTAGTTATCGCTGGGCTTAATCGGAGTCACCTAGTGCAG”, the binding signal was 6360 fluorescence intensity (a.u.).

Take “CTTAATTACAAATTTGAAATTAATTTGCTAGGTATGTTTACGGAGTCACCTAGTGCAG”: the binding signal is 63900 fluorescence intensity (a.u.). The figure for “TTCTCTAGCCCTAAATATGCCGAAGAATATTCCATGTCTCCGGAGTCACCTAGTGCAG” is 64900 fluorescence intensity (a.u.). The figure for “TATTAAATTGGCTATAGGTGATTTGGAGCTAATAGTTAGCCGGAGTCACCTAGTGCAG” is 24000 fluorescence intensity (a.u.); for “GGATGAAATTAGCCCATCAGCAATTACGTGTAGGCCGTAGCGGAGTCACCTAGTGCAG” it is 3690 fluorescence intensity (a.u.).

The record behind these values is publication PMC7819943, “Rice protein-binding microarrays: a tool to detect cis-acting elements near promoter regions in rice”.
